# Data published in the supplement of paper PMC3334620.
# In all, about 33,000 sequences were measured (“E-score (-0.5 to 0.5)”: median about -0.012, highest 2% from about 0.29 on). The list comes from a sample in which the highest values are over-represented; it also holds similar and randomly drawn sequences.
# Target: T1, Ybr033w (UniProt P38073)
# T1 sequence: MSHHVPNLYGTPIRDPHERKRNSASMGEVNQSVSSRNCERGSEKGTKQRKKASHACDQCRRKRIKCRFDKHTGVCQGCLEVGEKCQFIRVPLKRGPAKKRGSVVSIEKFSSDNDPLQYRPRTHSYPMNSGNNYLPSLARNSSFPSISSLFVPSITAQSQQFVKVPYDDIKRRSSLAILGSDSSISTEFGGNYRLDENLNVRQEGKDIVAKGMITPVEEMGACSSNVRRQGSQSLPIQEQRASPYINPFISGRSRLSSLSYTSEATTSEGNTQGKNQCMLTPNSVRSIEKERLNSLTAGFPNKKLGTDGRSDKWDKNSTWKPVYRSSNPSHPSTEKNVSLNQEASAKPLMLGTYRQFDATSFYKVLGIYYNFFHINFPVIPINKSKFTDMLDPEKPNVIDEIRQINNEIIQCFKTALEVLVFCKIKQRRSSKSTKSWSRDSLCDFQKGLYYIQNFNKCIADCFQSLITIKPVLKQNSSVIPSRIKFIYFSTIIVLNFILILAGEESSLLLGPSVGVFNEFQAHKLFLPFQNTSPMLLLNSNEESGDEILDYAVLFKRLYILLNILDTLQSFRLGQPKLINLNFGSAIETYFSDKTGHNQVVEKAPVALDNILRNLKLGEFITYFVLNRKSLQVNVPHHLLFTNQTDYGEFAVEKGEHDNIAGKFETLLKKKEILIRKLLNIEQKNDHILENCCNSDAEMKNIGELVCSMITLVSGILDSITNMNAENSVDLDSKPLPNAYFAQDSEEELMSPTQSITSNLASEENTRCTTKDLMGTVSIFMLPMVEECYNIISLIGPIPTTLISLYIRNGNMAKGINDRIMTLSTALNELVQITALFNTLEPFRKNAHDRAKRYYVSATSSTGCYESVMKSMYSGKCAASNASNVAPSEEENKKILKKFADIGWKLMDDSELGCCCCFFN
# Experiment: PBM E-score (8-mer binding enrichment) (E-score (-0.5 to 0.5)); higher = stronger / more preferred TF binding
# Settings: protein concentration: 200 nM; construct: GST-full length
# In short: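 PURExpress in vitro transcription/translation supplied GST-tagged yeast transcription factors, either full-length or DNA-binding domain. Applied at about 100-200 nM to universal all-10-mer Agilent arrays double-stranded by primer extension, the bound protein was detected with fluorescent anti-GST. E-scores, modified Wilcoxon-Mann-Whitney statistics, were given by the Universal PBM Analysis Suite to ungapped eight-base words pooled with their reverse complements after masliner normalisation.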
row,Sequence,PBM E-score
1,GCTTATGA,-0.0277
2,CAGCTACA,0.0259
3,TGCATAAA,0.218
4,CAGGAACG,-0.0646
5,AATCTTCA,0.318
6,CCATATTA,0.146
7,ATTGTCTA,0.144
8,GGGATATA,0.158
9,GTGCTGGA,-0.0549
10,AGTGGACA,0.0894
11,AGAGGAAT,-0.012
12,CATTATCC,0.224
13,AGGGATTA,0.187
14,ATTAATCA,0.26
15,GGATAACA,0.0661
16,CATTTACA,0.197
17,ACCTTGGC,-0.0759
18,CGGACACA,-0.152
19,AACATTTC,0.272
20,AGGCGAGC,-0.174
21,CTTATTTA,0.106
22,CTGGAACC,-0.209
23,GGCATATA,0.16
24,CGGGAATA,0.246
25,CCCCACAA,-0.229
26,TACTACCA,0.106

row,Sequence,PBM E-score
1,AATCAAGC,0.0885
2,ACAAATAT,0.287
3,ACAAAGAC,0.0319
4,ATTGGTCG,-0.0127
5,CAAGAACA,0.0281
6,TGAAAAAA,0.246
7,CTCAGAGC,-0.191
8,ATAGCGGC,-0.106
9,CTTTTCCC,0.0333
10,GCTAATTA,0.175
11,AGCTTATG,0.0568
12,AATCATCA,0.17
13,ATACCTAT,0.102
14,GGCTACCA,-0.203
15,CAGTGCAG,-0.0894
16,CTTTTGGC,-0.0369
17,AATCTTCT,0.132
18,GAATATCC,0.227
19,CTTAAATA,0.114
20,ATTTTTGC,0.308
21,ATTCCGAG,0.242
22,AGAAGAAC,0.171
23,CGTCCACG,-0.133
24,CTTATCCA,0.0666
25,TCTGTCCA,-0.0429
26,GATATTAA,0.251

row,Sequence,PBM E-score
1,GTGGTCGA,-0.198
2,TCGATTAA,0.288
3,CACTACTA,0.094
4,GTAGATAA,0.333
5,TTTAAAAA,0.149
6,AGCCACCA,0.0237
7,AGGAACAA,0.402
8,TACTTATA,0.12
9,AGATCTTC,0.137
10,GCGCGCGA,0.111
11,CATTAATA,0.321
12,CTGACTCA,-0.0835
13,ACTTATAA,0.305
14,AAGCAAGG,-0.0139
15,CGACGTAG,-0.223
16,AATACAAA,0.302
17,CCAATCAA,0.075
18,CGCTCTAA,-0.0524
19,AACTTGGT,0.168
20,CTTATATA,0.334
21,AGCAAAAC,0.0585
22,CTAGCGAG,-0.177
23,AAAAAATC,0.248
24,CTAGCATA,0.137
25,TAAAGGTA,0.0512
26,TAATGGAA,0.184

row,Sequence,PBM E-score
1,ACGGAAGT,0.0483
2,GGCTTCGA,-0.138
3,AGGGGAAA,0.0237
4,GACTGCAC,-0.221
5,AAAATTTA,0.269
6,ACTTCCGA,-0.0181
7,TCTTGAAA,0.319
8,TACTAATA,0.185
9,TGGGTGAA,0.15
10,CTCACTTA,0.0375
11,AAGAGTAT,0.00192
12,ACAATTTA,0.225
13,AGAAAATC,0.232
14,CAGTTAAA,0.192
15,CCTAAATA,0.118
16,AAATAGAC,0.101
17,GTTAAAGA,0.182
18,TGCATTAA,0.256
19,ATAATTAG,0.272
20,ATTTATTC,0.361
21,AGTTTATC,0.363
22,GATACAAA,0.277
23,ACTATTCG,0.177
24,CTTGCTGA,0.0188
25,AATTATTA,0.359
26,TAATAAAA,0.365

row,Sequence,PBM E-score
1,GAAATTCA,0.228
2,CAGTAATC,-0.0846
3,TATTAAAA,0.312
4,GATTATCA,0.19
5,AGAGTAAA,0.0304
6,GCGATTTA,0.0771
7,CTGGATAC,-0.107
8,TAATTTCA,0.289
9,ATTTCTTG,0.198
10,ATTAGTTG,0.265
11,ATTACTTA,0.35
12,CGAATATA,0.156
13,AGAAAATA,0.314
14,ATTTTTTC,0.316
15,CTGAACTA,0.037
16,GTTCACAA,0.18
17,ATACAAAG,0.298
18,GGATAAGA,-0.0485
19,AATTAATC,0.341
20,ATAGTGCG,0.0631
21,GATAAAGC,0.159
22,AATACTCA,0.229
23,TGGAACAA,0.434
24,AAAATCCA,0.339
25,CATAACTC,0.0871
26,GATAAAGA,0.154

row,Sequence,PBM E-score
1,AAAGTCTA,-0.00319
2,CAAAAGTA,0.16
3,AAAATATG,0.299
4,CTCCGTTC,-0.0235
5,AGGTCAGC,0.0524
6,AAATCGAC,0.142
7,TCATAAGA,0.114
8,ATCTCATG,0.0775
9,AATATTCA,0.226
10,ACGGGTGG,-0.171
11,TAGACGCA,-0.0494
12,AATATAAG,0.295
13,AAAAAGCG,0.112
14,GTTCGGAA,0.316
15,AACAACTA,0.147
16,ATACGTGC,-0.058
17,GTCGCATA,0.214
18,CAAATATC,0.269
19,GGAACACA,0.149
20,AACTACTC,0.119
21,GAAGATAC,0.17
22,CTACATAA,0.0125
23,ATAACTGC,0.193
24,CTGGAAGA,0.189
25,CGAAAATC,0.222
26,TGATAACA,0.176

row,Sequence,PBM E-score
1,ATTCAACG,0.114
2,CAGATAAA,0.194
3,AAAATTCG,0.279
4,CTGATTAA,0.22
5,AGTTTTTC,0.295
6,ATTACTCA,0.296
7,GTATTCCA,-0.0248
8,AAATAAAG,0.281
9,ATATTCCA,0.395
10,CACCGCTA,-0.0953
11,ATCTTCCG,0.438
12,AGATTAAC,0.199
13,CTTCCGAA,0.208
14,AAACTAGG,0.0193
15,CGGGAACA,0.331
16,AGGATAAA,0.427
17,CTGGAACA,0.31
18,AACATTAA,0.224
19,CGGAATTA,0.407
20,GGGATTAC,-0.103
